Drawing on PubChem BioAssay AID743287 (Broad Institute, 2014), this text covers activation for 75 compounds.

The structures appear in SMILES notation. Several values for one entry are separate records, joined by “and”; a condition that tells them apart may be missing. Identical values can stand only once. Hit rate of the full screen: of about 370,000 compounds, about 2,300 (0.62%) were called active. The list comes from a sample in which actives are over-represented; it also holds similar structures and randomly drawn compounds. A number with no mark means an inactive call.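 How the source made its calls: active means lowest replicate activation of at least 40%, so every replicate reaches that level; inactive means the rest.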

The assay is described as follows: GLuc luminescence reporter in INS-1E cells, primary screen for activators of glucose-dependent secretion of insulin (AID 743287).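 Further: 0% = median of neutral control wells and 100% = median of IBMX positive control wells.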 Particulars: INS-1E GLuc reporter insulin secretion, 2-3 h, at 16.6 µM, hits give high values.
For the compound `Nc1[nH]c(C(=O)c2ccccc2)c(-c2ccncc2)c1C(=O)NCc1cccc2ccccc12`, the activation is 49.2% (active).

On to `O=c1c2ccccc2ncn1CCc1ccncc1`, for which the activation is 2.05%.

For the compound `COc1ccc(C(=O)Nc2ccc(C3(C#N)CCCC3)cc2)cc1OC`, the activation was -6.21%.

`CCCNC(=O)N1CC(=O)N2[C@H](CO)[C@@H](c3ccc(-c4ccc(F)cc4)cc3)[C@H]2C1`: the activation was -19.7%.

As to `O=C(CSc1nnnn1C1CCCC1)Nc1ccc2c(c1)OCCO2`, the activation is 4.25%.

For `Fc1c(F)c(C(F)(F)F)c(F)c(F)c1N1CCN(c2ccc3nnc(C(F)(F)F)n3n2)CC1`, the activation is 57% (active).

Turning to `Cc1cc(NC(=O)COc2ccccc2C#N)no1`, the activation is 10.8%.

Turning to `C[C@@H]1CCCCO[C@H](CN(C)C(=O)Cc2ccccc2)[C@H](C)CN([C@@H](C)CO)C(=O)c2cc(NS(=O)(=O)c3ccc(F)cc3)ccc2O1`, the activation is -21.1%.

For `C=CCn1cc(Cl)cc(C(=O)Nc2ccccc2)c1=O`, the activation was 98.4% (active).

For `CN(C)C(=O)N1CCN(C(=O)[C@@H](Cc2ccccc2)NC(=O)[C@H]2O[C@@H](n3ccc(N)nc3=O)[C@H](O)[C@@H]2O)CC1`, the activation is 13.5%.

Turning to `Nc1[nH]c(C(=O)c2ccccc2)c(-c2ccc(Br)cc2)c1C(=O)NC1CC1`, the activation is 2.55%.

Turning to `O=C(c1cnccn1)N1CC(=O)N2[C@H](C1)[C@@H](c1ccc(C#CC3CCCCC3)cc1)[C@@H]2CO`, the activation was 1.34%.

`CNC[C@@H]1Oc2cc(-c3ccccc3OC)ccc2S(=O)(=O)N([C@H](C)CO)C[C@H]1C`: the activation was 5.62%.

Turning to `COc1ccccc1C(=O)NC(=O)COC(=O)C1CC1`, the activation is -1.88%.

Regarding `COc1cccc(-c2cnc3c(NC(C)=O)cc(-c4cccc(NC(C)=O)c4)cn23)c1`, the activation was -1.53%.

Consider `O=C(Nc1cc(F)ccc1F)N1CCCCN2[C@H](CO)[C@@H](c3ccc(-c4cccnc4)cc3)[C@@H]2C1`, for which the activation is -2.5%.

As for `COc1ccc(CN(C)Cc2nc3cc(OC)c(OC)cc3c(=O)[nH]2)c(OC)c1`, the activation is -31.6%.

Consider `CCn1c(SCC(=O)Nc2cccc(F)c2)nnc1-c1cc2cc(Br)ccc2o1`, for which the activation was 85.4% (active).

Consider `CCCc1cc(-c2nc(-c3ccc(C)cc3)cs2)ccn1`, for which the activation was 90.4% (active).

Regarding `COc1cccc(CNC(=O)c2cc3c(c(-c4cccc(-c5ccc(C#N)cc5)c4)n2)[C@@H](CCO)N([S@](=O)C(C)(C)C)C3)c1`, the activation was 11.4%.

Take `CCC(=O)N1CCC2(CC1)CN(Cc1cc(F)ccc1F)[C@@H](CO)c1c2c2ccc(OC)cc2n1C`: the activation was -0.065%.

Turning to `C[C@@H]1CN(C)C(=O)c2cc([N+](=O)[O-])ccc2O[C@@H]1CN(C)C(=O)OC(C)(C)C`, the activation is 16%.

As to `CCCc1nc(-c2cc3cc(C)ccc3[nH]c2=O)no1`, the activation was 43.8% (active).

As for `CCOc1ccc(CCNC(=O)COC(=O)c2c(OC)cccc2OC)cc1OCC`, the activation was 19.6%.

As to `Cc1cccc(-c2ccc(C3[C@H]4CNC[C@@H]3N4S(=O)(=O)c3ccccc3F)cc2)c1` (stereo not given in full), the activation was -12.2% and 1.38%.

`CO[C@@H]1CN(C)C(=O)c2ccc(NS(C)(=O)=O)cc2OC[C@@H](C)N(C(=O)CC2CC2)C[C@@H]1C`: the activation is -7.78%.

As for `COc1ccc(NC(=O)CN(C)S(=O)(=O)c2ccccc2)cc1OC`, the activation is 8.5%.

For the compound `NC(=O)Nc1ccccc1C(=O)NCCc1ccccc1`, the activation was 16.6%.

In the case of `O=C(CSc1nc2[nH]ncc2c(=O)[nH]1)Nc1ccc(F)cc1`, the activation was 5.73%.

`Cc1nc2ccccc2nc(=O)c1NNc1ccc([N+](=O)[O-])cc1`: the activation is -4.75%.

As for `O=C(NCCc1ccccc1)c1c[nH]c2ccc(F)cc2c1=O`, the activation is -9.34%.

For the compound `CC(=O)c1cccc(-c2cnc3c(NC=O)cc(-c4ccc(N5CCN(C)CC5)cc4)cn23)c1`, the activation was 9.93%.

Regarding `Cc1ccc(C)c(NC(=O)C2CCCN2C(=O)OC(C)(C)C)c1` (stereo not given), the activation is -3.08%.

On to `O=C(Nc1cc(F)ccc1F)N1CC(=O)N2[C@H](CO)[C@@H](c3ccc(-c4cccnc4)cc3)[C@@H]2C1`, for which the activation is 13.1%.

`O=C(O)CCCN1C(=O)C2C3c4ccccc4C(c4ccccc43)[C@@H]2C1=O` (stereo not given in full): the activation is 45.1% (active).

For `C[C@@H]1CN([C@H](C)CO)C(=O)c2cccc(NC(=O)c3ccncc3)c2O[C@@H]1CN(C)S(=O)(=O)c1cn(C)cn1`, the activation is 8.83%.

Turning to `CCc1n[nH]c(=S)n1/N=C/c1c[nH]c2ccc(Br)cc12`, the activation is 6.23%.

As to `CC1CC(=S)Nc2ccccc2N1Cc1ccccc1` (stereo not given), the activation is -14.5%.

Regarding `COc1ccc2c3c([nH]c2c1)[C@H](CO)N(C(=O)Nc1ccc(F)cc1)CC31CCN(C(=O)Nc2c(C)noc2C)CC1`, the activation is -8.35%.

Consider `O=C(NCC1CCCCC1)c1cc(S(=O)(=O)N2CCCCC2)ccc1N1CCOCC1`, for which the activation was -3.7%.

Consider `CC(C)C#Cc1ccc2c(c1)O[C@@H](CN(C)CC1CCOCC1)[C@H](C)CN([C@H](C)CO)S2(=O)=O`, for which the activation was -9.43%.

As to `Cc1cc(NCc2cccnc2)no1`, the activation is -3.31%.

`COc1ccc(S(=O)(=O)N2CCOCC2)cc1NC(=O)COc1ccccc1`: the activation is 43.9% (active).

As to `Cc1ccnc(NS(=O)(=O)c2ccc(NC(=O)c3oc4ccc(F)cc4c3C)cc2)n1`, the activation is 17.6%.

As for `C[C@H](O)C#Cc1cnc2c(c1)C(=O)N([C@@H](C)CO)C[C@H](C)[C@H](CN(C)C(=O)c1ccccc1)O2`, the activation is 11.8%.

Turning to `Brc1ccccc1/C=N/Nc1nc2ccccc2o1`, the activation was 46.6% (active).

In the case of `Cc1ccc(S(=O)(=O)N(C)C[C@@H]2Oc3ccc(NC(=O)Nc4ccc(F)cc4)cc3C(=O)N([C@H](C)CO)C[C@@H]2C)cc1`, the activation was -24.3%.

Take `C[C@@H]1CN([C@@H](C)CO)C(=O)c2cc(/C=C/c3ccccc3)cnc2O[C@H]1CN(C)C(=O)C1CCC1`: the activation was -16.6%.

In the case of `C[C@H](CO)N1C[C@H](C)[C@@H](CN(C)C(=O)Nc2ccnc(N3CCOCC3)c2)OCc2ccccc2-c2c(n(C)c3ccccc23)C1=O`, the activation was -17.9%.

For `CCCNC(=O)N1CC2(CN(C(=O)C3CCCCC3)C2)c2c([nH]c3cc(OC)ccc23)[C@@H]1CO`, the activation is 13.6%.

Take `CNc1nc(-c2ccccc2)cc(-c2ccccc2)n1`: the activation is 50.3% (active).

In the case of `COc1ccc(C(=O)N(C)Cc2ccc(OC)c(OC)c2OC)cc1S(=O)(=O)N1CCOCC1`, the activation was -3.04%.

In the case of `O=C(Nc1ccc2c(c1)OCO2)c1sc2cc(Cl)ccc2c1Cl`, the activation was 69.2% (active).

With `COc1ccc(CNC(=O)COC(=O)c2ccc(C)c(S(=O)(=O)N3CCOCC3)c2)cc1OC`, the activation is 16.8%.

In the case of `CCOc1cc(C(=O)OCC(=O)Nc2cccc(C)c2)ccc1OCC(=O)N1CCOCC1`, the activation was 7.48%.

Consider `C[C@H](CO)N1C[C@H](C)[C@H](CN(C)S(=O)(=O)c2ccccc2)Oc2ccc(NC(=O)Cn3cnnn3)cc2C1=O`, for which the activation is 12.8%.

Regarding `C/C=C/c1ccc2c(c1)O[C@@H](CN(C)C(=O)c1ccncc1)[C@@H](C)CN([C@H](C)CO)S2(=O)=O`, the activation is 9.46%.

In the case of `CC(=O)Nc1cc(-c2ccccc2F)cn2c(-c3cccc(C(F)(F)F)c3)cnc12`, the activation is 2.99%.

In the case of `Cc1ccc(C)c(NC(=O)NNC(=O)c2ccc3ccccc3c2O)c1`, the activation is -0.162%.

Regarding `COc1ccc(-c2ccccc2[C@H]2[C@@H](CO)N(C(=O)c3cccnc3)[C@H]2C#N)cc1`, the activation is -2.16%.

As to `Cc1ccc(OCCC(=O)OCC(=O)N2c3ccccc3NC(=O)C2(C)C)cc1`, the activation was -29.1%.

With `COc1ccccc1CNS(=O)(=O)c1cc(C(=O)NCc2ccccn2)c(Cl)cc1Cl`, the activation was 4.38%.

Turning to `C[C@@H]1CN([C@H](C)CO)C(=O)c2cccc(NC(=O)CCCCCC(=O)Nc3ccccc3N)c2O[C@H]1CN(C)Cc1ccc(Oc2ccccc2)cc1`, the activation was -51.6%.

For the compound `N#C[C@H]1[C@H](c2ccccc2)[C@@H](CO)N1C(=O)c1cccnc1`, the activation was 1.43%.

For `CCc1nc2c(OCCC3CCCCC3)cccn2c1N(C)C(=O)c1ccco1`, the activation was 42% (active).

For the compound `CC1(C)OC(=O)C2=C(C[C@@H](C3CC3)O[C@H]2CCc2cccc(Cl)c2)O1`, the activation was -7.22%.

With `O=C(NCC[C@@H]1CC[C@@H](NS(=O)(=O)c2ccc(Cl)cc2)[C@@H](CO)O1)c1ccccc1F`, the activation is 6.92%.

Consider `Cc1ccccc1-c1ccc([C@H]2[C@H](CO)N3C(=O)CN(C(=O)c4cccnc4)C[C@@H]23)cc1`, for which the activation was 4.01%.

Consider `CCCN(C)C[C@@H]1OCCCC[C@H](C)Oc2ccc(NS(=O)(=O)c3ccc(C)cc3)cc2C(=O)N([C@H](C)CO)C[C@@H]1C`, for which the activation was 7.05%.

`Cn1c(=O)oc2cc(S(=O)(=O)N3CCC(C(=O)Nc4ccc(OC(F)(F)F)cc4)CC3)ccc21`: the activation is 48.6% (active).

In the case of `CNC(=S)N/N=C/c1ccc(OCc2ccccc2)c(Br)c1`, the activation was 107% (active).

In the case of `CC(=O)Nc1ccc2c(c1)C(=O)N(C)[C@H]1CC[C@H](CC(=O)NCc3ccccc3Cl)O[C@H]1CO2`, the activation is -3.1%.

Regarding `COCCNc1nc(N)c([N+](=O)[O-])c(NCCO)n1`, the activation is 17.8%.

For `CCC(=O)N1CCC2(CC1)CN(Cc1cccc(OC)c1)[C@@H](CO)c1[nH]c3cc(OC)ccc3c12`, the activation is 5.34%.

Take `CC(C)C#Cc1ccc2c(c1)O[C@H](CN(C)CC1CCOCC1)[C@@H](C)CN([C@H](C)CO)S2(=O)=O`: the activation was -18.8%.
